From PubChem BioAssay AID1578 (Sanford-Burnham Center for Chemical Genomics, 2009)
Hit rate of the full screen: of about 290,000 compounds, about 3,000 (1%) were called active. What follows is part of a selection rich in actives, with near analogues and random picks from the rest. A number with no mark means an inactive call. No stated cut-off is given here; in the data, active means inhibition mostly above about 36% (no sharp cut-off); inactive means mostly below about 34%.

experiment: NOD1 signaling inhibitors, primary screen, cell-based, luminescence, uHTS (AID 1578); conditions: NOD1-driven NF-kB luciferase reporter cells, at 4 µM, hits give high values;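 further: HEK-293T reporter cells stimulated with the NOD1 agonist gamma-tri-DAP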

Compared with `CCn1c(=O)c2cc(C(=O)NCc3cccs3)sc2c2ccccc21`, `Cc1[nH]c2ccccc2c1C(=O)C(=O)NCc1cccs1` is lower in inhibition: -17.9% for the first, -20.5% for the second.

Compared with `COc1ccc(-c2noc(C3CCCN(C(=O)c4cccc(F)c4)C3)n2)cc1` (stereo not given), `CCOC(=O)/C(=N/Nc1ccc(OC)cc1)N1CCCc2ccccc21` is higher in inhibition: -12.2% for the first, -9.8% for the second.

First: CN1CCC(OC(=O)Cc2ccc(Cl)cc2)CC1
Second: O=C(NC(=O)c1cccc(Cl)c1)OC[C@@H]1CCCN2CCCCC12 (stereo not given in full)
The inhibition of the first is lower: -12.1% for the first, 14.2% for the second.

Compared with `c1ccc(Sc2cccc3ccccc23)c(CNC2=NCCN2)c1`, `Fc1ccc(Sc2ccccc2CNC2=NCCN2)cc1` is higher in inhibition: -31.1% for the first, -4.9% for the second.

Compared with `CCOC(=O)c1c(CN2CCN(C)CC2)n(-c2ccccc2)c2cc(Br)c(O)cc12`, `CCOC(=O)c1c(CN2CCOCC2)n(-c2ccccc2)c2cc(Br)c(OC)cc12` is higher in inhibition: -4% for the first, 30.8% for the second.

First: Cc1cccc(-n2c(C)cc(C(=O)NC3CCCCC3)c2C)c1
Second: COc1ccc(CCNC2CC(=O)N(C3CCCCC3)C2=O)cc1OC (stereo not given)
The inhibition of the first is lower: -17.7% for the first, -7.3% for the second.

Compared with `CCOCCCNC(=S)NNC(=O)CCn1nc(C)c(Br)c1C`, `CCn1nc(C)c(NC(=O)/C=C/c2cnn(C)c2C)c1C` is higher in inhibition: -19.5% for the first, 11% for the second.

Compared with `Cc1cc(NC(=O)CSc2nc3ccccc3c(=O)n2Cc2ccccc2)no1`, `NC(=O)CSc1nc2ccccc2c(=O)n1Cc1ccccc1` is lower in inhibition: 5% for the first, -16% for the second.

Going from `Cc1ccc(S(=O)(=O)N2CCCCC2C(=O)N(C)c2ccccc2)cc1` (stereo not given) to `COc1ccccc1N1CCN(C(=O)C(C)N(c2ccc(C)cc2)S(C)(=O)=O)CC1` (stereo not given), the inhibition rises from -15.4% to -7.9%.

Going from `Cc1cc(C)n(Cc2ccc(Cl)c(Cl)c2)c(=O)c1S(=O)(=O)c1ccccc1` to `CCOC(=O)/C(=N/Nc1ccc(Cl)cc1)S(=O)(=O)c1ccccc1`, the inhibition falls from 5.3% to -14.8%.

Going from `Cc1cnnn1-c1ccc(C(=O)CCl)cc1` to `CC(=O)c1ccc(-n2nncc2C(C)(C)C)cc1`, the inhibition rises from 19.4% to 60.5%.

Going from `O=C1N=C(N2CCOCC2)S/C1=C\c1ccncc1` to `CCn1nc(C(=O)NCC(c2cccs2)N2CCOCC2)c2ccccc2c1=O` (stereo not given), the inhibition rises from -7.7% to -2.4%.

Compared with `CC1(C)CN=C(N(C(=O)Nc2ccccc2)c2ccccc2F)S1`, `COC(=O)/C(=N/Nc1ccccc1)N1CCCc2ccccc21` is lower in inhibition: -4.1% for the first, -10.5% for the second.

Compared with `Cc1ccc(COc2ccc(-c3nnco3)cc2)cc1`, `Fc1ccc(COc2ccc(-c3nnco3)cc2)cc1` is higher in inhibition: -12.2% for the first, -10.4% for the second.

Compared with `CCCCN(CC)S(=O)(=O)c1ccc2c(c1)n(C)c(=O)c(=O)n2C`, `CCN(CC)c1c([N+](=O)[O-])c(=O)n(CC)c2ccccc12` is higher in inhibition: -6% for the first, -5.5% for the second.

Compared with `Cc1ccccc1Cn1nc(C)c(NC(=O)/C=C/c2cnn(C)c2C)c1C`, `COc1ccccc1CNc1nc(C)c(C(C)=O)s1` is higher in inhibition: -19.1% for the first, 12.6% for the second.

Compared with `Cc1nc2cc(NS(=O)(=O)c3cccc4cccnc34)ccc2s1`, `Oc1cccc(/C=N/Nc2cccc3cccnc23)c1` is lower in inhibition: -11.7% for the first, -66.8% for the second.

Compared with `CN(C)/C(=N\S(=O)(=O)c1ccccc1)c1ccccc1`, `CCOC(=O)/C(=N\Nc1ccccc1)S(=O)(=O)c1ccccc1` is higher in inhibition: -32.6% for the first, 0.6% for the second.

First: N=C1SC(CC(=O)Nc2ccc([N+](=O)[O-])cc2)C(=O)N1c1ccccc1 (stereo not given)
Second: O=C(NCCCCc1ccccc1)Nc1ccc(F)cc1
The inhibition of the first is higher: -6.5% for the first, -30.8% for the second.

Compared with `CCOC(=O)C1(CCc2ccccc2)CCN(C(=O)CCn2cnnn2)CC1`, `O=C(CCNS(=O)(=O)c1ccccc1)N1CCOCC1` is higher in inhibition: -48% for the first, -19.5% for the second.

Going from `O=C(/C=C/c1ccc(OC(F)F)cc1)Nc1cccc(S(=O)(=O)N2CCOCC2)c1` to `CCC(=O)N1c2ccc(S(=O)(=O)N3CCN(c4ccccc4Cl)CC3)cc2CC1C` (stereo not given), the inhibition rises from -23.1% to 8.1%.

Going from `Clc1ccc(-c2nc3n(n2)Cc2ccccc2-3)cc1` to `Cc1ccc(-c2nc3n(n2)Cc2ccccc2-3)cc1`, the inhibition falls from -7.2% to -27.4%.

Going from `CCNC1=C(Cl)C(=O)c2ccccc2C1=O` to `O=C1C(Cl)=C(NCCCO)C(=O)c2ccccc21`, the inhibition falls from 4.8% to -20.7%.

Going from `CC1CCc2c(sc3ncn(CC(=O)N=Nc4c(O)[nH]c5ccccc45)c(=O)c23)C1` (stereo not given) to `O=C(N/N=C/c1ccc2cccnc2c1)c1nc2ccccc2c(=O)[nH]1`, the inhibition falls from 4% to -15.6%.

Going from `Oc1ccccc1/C=N/Nc1cccc2cccnc12` to `COc1cc(/C=N/Nc2ccccn2)ccc1O`, the inhibition rises from -47.2% to 7.2%.

First: O=[N+]([O-])c1cc(Cl)cc(/C=N/Nc2nc3ccccc3s2)c1O
Second: O=C(Nc1nc2ccccc2s1)c1ccc([N+](=O)[O-])o1
The inhibition of the first is lower: 1.6% for the first, 6.5% for the second.

Going from `COc1ccc(/C=N/Nc2ccccn2)cc1OC` to `O=[N+]([O-])c1cc(/C=N\Nc2ccccn2)ccc1Cl`, the inhibition falls from 1.4% to -18.5%.

Compared with `CC1=C(C(=O)OCc2ccccc2)C(c2ccccc2OC(F)F)NC(=O)N1` (stereo not given), `COc1cccc(-c2nc(CS(=O)CC(=O)NCc3ccccc3)c(C)o2)c1` (stereo not given) is lower in inhibition: 11.1% for the first, -4.3% for the second.

Going from `Cc1ccccc1SCC(=O)N/N=C/c1ccc(F)cc1` to `O=C(O)CSc1cc(NS(=O)(=O)c2ccc(Br)cc2)c2ccccc2c1O`, the inhibition rises from 4.1% to 5.8%.

Going from `O=C(Cc1ccccc1F)Nc1nc(-c2cccnc2)cs1` to `CC(=O)c1c(C)[nH]c(C(=O)Nc2nc(-c3ccc(Cl)cc3)cs2)c1C`, the inhibition rises from -9.2% to 66.1%.

Going from `O=C(CSc1nnc(-c2ccco2)o1)NC(=O)Cc1ccccc1` to `CCc1c(C)nc2ncnn2c1NCCc1ccccc1`, the inhibition rises from -4.5% to 24%.

Going from `CC(=O)N1CN(Cc2ccccn2)Cc2c1sc1c2CCCC1` to `Cc1csc2c(N3CCN(C(=O)Nc4ccccc4)CC3)ncnc12`, the inhibition rises from -11.9% to 7.4%.

Going from `CC(=O)c1c(C)[nH]c(C(=O)Nc2nc(C)cs2)c1C` to `Cc1cc(C)c2nc(NC(=O)c3ccc([N+](=O)[O-])o3)sc2c1`, the inhibition rises from 12.4% to 37.8%.

Compared with `O=C1c2ccc(Oc3ccc([N+](=O)[O-])cc3)cc2C(=O)N1CCO`, `CCOC(=O)Cn1cncc1-c1ccc([N+](=O)[O-])cc1` is higher in inhibition: -16.9% for the first, 10.5% for the second.

Going from `COc1ccc(N2C(=O)CC(Sc3nc4c(cc3C#N)CCC4)C2=O)cc1` (stereo not given) to `CCc1c(C)nc2ncnn2c1NCCc1ccc(OC)cc1`, the inhibition rises from -26.6% to 53.3%.

Compared with `Cn1ncc2c(O/N=C(\N)c3ccc(C(F)(F)F)cc3)ncnc21`, `Cn1ncc2c(NNC(=O)c3ccc(O)cc3)ncnc21` is lower in inhibition: -5.2% for the first, -28% for the second.

Compared with `Cc1nc2ccc(C(=O)NCc3ccc4c(c3)OCO4)cc2s1`, `O=C(Nc1nc2cc3c(cc2s1)OCCO3)c1ccc([N+](=O)[O-])o1` is lower in inhibition: 11.9% for the first, -22.1% for the second.

Going from `O=C(Nc1nc2c(F)cccc2s1)c1ccc([N+](=O)[O-])o1` to `CC(=O)c1csc(Nc2ccccc2Cl)n1`, the inhibition falls from 7.3% to -3%.

First: COc1cnn(-c2ccc(C)cc2)c(=O)c1Cl
Second: Cn1c(=O)c([N+](=O)[O-])c(Cl)c2ccccc21
The inhibition of the first is higher: -22.7% for the first, -31.4% for the second.

First: Cc1csc2c(N3CCN(C(=O)Nc4ccc(OC(F)(F)F)cc4)CC3)ncnc12
Second: COc1ccc(S(=O)(=O)Nc2ccc(O)c(Sc3ncn[nH]3)c2)cc1
The inhibition of the first is higher: 22.6% for the first, -28.8% for the second.

First: CC1=Nn2c(nc(-c3ccccc3)c2-c2ccccc2)NC(=O)C1Br (stereo not given)
Second: O=S(=O)(Nc1cc(Sc2ncn[nH]2)c(O)c2ccccc12)c1ccccc1
The inhibition of the first is higher: 1.4% for the first, -1.5% for the second.

First: CCOC(=O)c1cc2c(ccn2C)n1CC(=O)N1C(C)CCCC1C (stereo not given)
Second: CCC(=O)N1c2ccc(S(=O)(=O)N3CCN(C)CC3)cc2CC1C (stereo not given)
The inhibition of the first is higher: 5.8% for the first, -8.9% for the second.

Compared with `O=S(=O)(c1ccccc1)c1ncc(C(F)(F)F)cc1O`, `O=S(=O)(Cc1ncc(C(F)(F)F)cc1Cl)c1ccccc1` is higher in inhibition: -25.1% for the first, 18% for the second.

Going from `O=C(OCCC1Oc2cccnc2NC1=O)c1ccc(Cl)cc1` (stereo not given) to `O=S(=O)(Nc1cc(Sc2cccc3cccnc23)c(O)c2ccccc12)c1ccc(F)cc1`, the inhibition rises from -29.2% to -23.7%.

For `Cc1ccc(-n2c(SCc3ccc(C#N)cc3)nnc2-c2ccccn2)cc1`, the inhibition was 2.2%.

For `Fc1ccccc1Sc1ccccc1CNC1=NCCN1`, the inhibition was 64.4% (active).
In the case of `CCOC(=O)c1c(CN2CCOCC2)n(-c2ccccc2)c2cc(Br)c(O)cc12`, the inhibition is reported as 67% (active).
For `CC(C)(C)c1cnnn1-c1ccc(C(=O)CCl)cc1`, the inhibition was 77.3% (active).
With `Cc1nn(Cc2c(Cl)cccc2Cl)c(C)c1NC(=O)/C=C/c1cnn(C)c1C` the inhibition was 99% (active).
For `CCn1c(C)nc2cc(-c3nc4n(n3)Cc3ccccc3-4)ccc21`, the inhibition was 94% (active).
For `CCN(CC)CCCNC1=C(Cl)C(=O)c2ccccc2C1=O`, the inhibition was 98.9% (active).
With `COc1cc(/C=N/Nc2ccccn2)cc(OC)c1O` the inhibition was 46.4% (active).
In the case of `COc1cc(/C=N/Nc2cccc3cccnc23)cc(OC)c1O`, the inhibition is reported as 50.8% (active).
In the case of `CCc1c(C)nc2ncnn2c1NCCc1ccc(Cl)cc1`, the inhibition is reported as 57.5% (active).
For `Cn1ncc2c(O/N=C(\N)c3ccc(C(C)(C)C)cc3)ncnc21`, the inhibition was 98.4% (active).
In the case of `CCOC(=O)/C(=N/Nc1ccccc1)N1CCCc2ccccc21`, the inhibition is reported as 90.5% (active).
In the case of `CCOC(=O)/C(=N\Nc1ccccc1)P(=O)(c1ccccc1)c1ccccc1`, the inhibition is reported as 43.4% (active).
In the case of `O=S(=O)(c1ccccc1)c1ncc(C(F)(F)F)cc1Cl`, the inhibition is reported as 50.2% (active).
With `CCn1c(=O)c([N+](=O)[O-])c(Cl)c2ccccc21` the inhibition was 61.2% (active).
For `COc1ccc(S(=O)(=O)Nc2cc(Sc3ncn[nH]3)c(O)c3ccccc23)cc1`, the inhibition was 93.1% (active).
With `O=S(=O)(Nc1cc(Sc2cccc3cccnc23)c(O)c2ccccc12)c1ccccc1` the inhibition was 109% (active).
